This is an account of results in article PMC7862700, “An all-to-all approach to the identification of sequence-specific readers for epigenetic DNA modifications on cytosine”.

Assay in all cases: DAPPL (digital affinity profiling via proximity ligation, sequencing); 10 mM Tris-HCl pH 7.5, 50 mM NaCl, 1 mM DTT, 4% glycerol, room temperature, 30 min; GST-TFs on glutathione beads, 16-mer random dsDNA library, 0.1% formaldehyde crosslink after washing; high values mean tight binding
Holding throughout (conditions): protein: recombinant; tags: N-terminal GST; dsDNA, one strand shown

One assay has as its target T1, FLI1 (Homo sapiens, UniProt Q01543 1-452).
T1 sequence: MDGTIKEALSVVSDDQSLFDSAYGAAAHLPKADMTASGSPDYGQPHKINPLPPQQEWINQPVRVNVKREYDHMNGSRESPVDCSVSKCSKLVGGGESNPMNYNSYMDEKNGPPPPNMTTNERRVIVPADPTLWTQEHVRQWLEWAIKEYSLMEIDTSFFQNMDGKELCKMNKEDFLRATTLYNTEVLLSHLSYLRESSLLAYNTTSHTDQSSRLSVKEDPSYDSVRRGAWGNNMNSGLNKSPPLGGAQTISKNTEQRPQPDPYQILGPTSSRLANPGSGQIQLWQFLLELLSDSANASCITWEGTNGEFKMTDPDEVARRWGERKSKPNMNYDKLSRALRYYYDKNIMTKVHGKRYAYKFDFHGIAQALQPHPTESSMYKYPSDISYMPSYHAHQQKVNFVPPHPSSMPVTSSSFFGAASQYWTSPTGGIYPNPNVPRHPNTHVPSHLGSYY
The essentials:
(§1)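 Binding signal is each hexamer's read frequency for a factor divided by its frequency in the tag-only sample. The factors were GST-fused human transcription factors from yeast, captured on glutathione beads, DNA-barcoded and pooled with that sample. Pools were incubated with 200 nmole of a random double-stranded 16-mer DNA library in Tris/NaCl/DTT/glycerol buffer at room temperature for 30 min, then washed, crosslinked with 0.1% formaldehyde, proximity-ligated with BsaI/T4 ligase (1 h, 37 °C), PCR-amplified and sequenced on an Illumina NextSeq500.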

The target of the next assay is T2, ELK1 (Homo sapiens, UniProt P19419 1-428).
T2 sequence: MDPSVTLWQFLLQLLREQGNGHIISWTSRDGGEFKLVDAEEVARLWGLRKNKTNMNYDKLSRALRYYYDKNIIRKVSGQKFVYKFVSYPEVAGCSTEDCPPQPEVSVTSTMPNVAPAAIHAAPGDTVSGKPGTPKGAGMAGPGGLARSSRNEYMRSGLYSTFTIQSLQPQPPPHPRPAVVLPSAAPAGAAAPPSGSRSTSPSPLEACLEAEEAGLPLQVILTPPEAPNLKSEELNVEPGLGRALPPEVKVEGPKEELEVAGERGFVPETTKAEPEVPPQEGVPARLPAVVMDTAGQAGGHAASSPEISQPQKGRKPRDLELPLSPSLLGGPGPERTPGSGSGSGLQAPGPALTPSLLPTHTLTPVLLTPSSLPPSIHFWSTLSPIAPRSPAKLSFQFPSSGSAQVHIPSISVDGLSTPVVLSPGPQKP
The essentials: as §1

For a further assay, the target named is T3, GABPA (Homo sapiens, UniProt Q06546 1-454).
T3 sequence: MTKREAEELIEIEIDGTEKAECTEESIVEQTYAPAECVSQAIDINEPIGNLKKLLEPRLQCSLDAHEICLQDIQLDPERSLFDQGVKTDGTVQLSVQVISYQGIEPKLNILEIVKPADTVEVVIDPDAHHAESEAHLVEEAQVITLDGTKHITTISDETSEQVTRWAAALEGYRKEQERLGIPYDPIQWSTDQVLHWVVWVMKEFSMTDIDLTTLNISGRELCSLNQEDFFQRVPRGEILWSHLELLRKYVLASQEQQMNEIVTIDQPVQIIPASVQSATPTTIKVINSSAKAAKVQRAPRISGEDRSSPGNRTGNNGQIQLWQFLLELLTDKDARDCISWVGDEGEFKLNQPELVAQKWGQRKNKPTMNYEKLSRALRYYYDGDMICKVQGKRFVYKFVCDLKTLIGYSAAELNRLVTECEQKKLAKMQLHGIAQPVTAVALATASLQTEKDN
The essentials:
as §1

In another assay the target is T4, ERG (Homo sapiens, UniProt P11308 1-479).
T4 sequence: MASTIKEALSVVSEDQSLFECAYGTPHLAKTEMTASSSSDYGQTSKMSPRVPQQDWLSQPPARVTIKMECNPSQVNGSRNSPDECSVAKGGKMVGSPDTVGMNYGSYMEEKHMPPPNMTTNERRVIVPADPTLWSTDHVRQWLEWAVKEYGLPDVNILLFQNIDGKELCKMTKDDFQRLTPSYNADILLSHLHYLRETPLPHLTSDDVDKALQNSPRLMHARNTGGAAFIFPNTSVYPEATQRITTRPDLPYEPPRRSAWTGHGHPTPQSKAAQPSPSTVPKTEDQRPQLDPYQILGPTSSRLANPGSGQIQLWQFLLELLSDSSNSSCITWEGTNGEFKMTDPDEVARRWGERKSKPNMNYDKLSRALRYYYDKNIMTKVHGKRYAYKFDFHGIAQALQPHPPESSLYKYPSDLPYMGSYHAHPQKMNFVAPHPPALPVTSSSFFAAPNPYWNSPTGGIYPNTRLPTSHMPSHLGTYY
Put shortly:
as §1

A further assay addresses ELF1 (Homo sapiens, UniProt P32519 1-619). Put shortly: as §1
In a further assay the target is T5, EHF (Homo sapiens, UniProt Q9NZC4 1-300).
T5 sequence: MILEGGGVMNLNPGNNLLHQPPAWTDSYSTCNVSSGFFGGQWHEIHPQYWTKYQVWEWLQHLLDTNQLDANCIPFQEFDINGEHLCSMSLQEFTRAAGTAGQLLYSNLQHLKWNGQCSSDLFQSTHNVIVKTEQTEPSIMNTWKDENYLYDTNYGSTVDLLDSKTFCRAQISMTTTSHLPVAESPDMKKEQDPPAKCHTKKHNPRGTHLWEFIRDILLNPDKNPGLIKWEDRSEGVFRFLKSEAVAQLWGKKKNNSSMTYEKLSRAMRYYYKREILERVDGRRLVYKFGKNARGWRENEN
Put shortly:
as §1

For the next assay, the target named is SPI1 (Homo sapiens, UniProt P17947 1-270). The essentials:
as §1

A further assay concerns the target SPIB (Homo sapiens, UniProt Q01892 1-262). The essentials:
as §1

A further assay deals with T6, ELK3 (Homo sapiens, UniProt P41970 1-407).
T6 sequence: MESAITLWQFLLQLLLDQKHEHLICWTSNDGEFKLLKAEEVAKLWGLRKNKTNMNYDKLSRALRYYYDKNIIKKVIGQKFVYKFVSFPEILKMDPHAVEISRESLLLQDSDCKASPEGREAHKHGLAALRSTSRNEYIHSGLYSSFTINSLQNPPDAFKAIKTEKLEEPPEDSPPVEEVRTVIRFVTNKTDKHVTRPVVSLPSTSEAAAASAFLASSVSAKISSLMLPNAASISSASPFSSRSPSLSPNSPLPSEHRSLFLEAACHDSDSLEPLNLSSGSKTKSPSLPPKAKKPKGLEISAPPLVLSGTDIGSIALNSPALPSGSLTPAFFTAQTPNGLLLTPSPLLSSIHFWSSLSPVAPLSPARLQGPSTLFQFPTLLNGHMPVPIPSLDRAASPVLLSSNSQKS
The essentials: as §1

The next assay has as its target T7, FEV (Homo sapiens, UniProt Q99581 1-238).
T7 sequence: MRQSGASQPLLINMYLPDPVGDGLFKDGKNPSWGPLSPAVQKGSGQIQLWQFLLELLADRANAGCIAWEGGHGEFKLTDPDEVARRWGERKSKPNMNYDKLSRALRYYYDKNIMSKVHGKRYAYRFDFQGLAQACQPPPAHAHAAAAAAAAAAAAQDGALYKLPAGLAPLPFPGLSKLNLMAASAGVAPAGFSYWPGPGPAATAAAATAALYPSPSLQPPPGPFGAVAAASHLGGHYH
Put shortly: as §1

Another assay addresses ETV5 (Homo sapiens, UniProt P41161 1-510). The essentials:
as §1

A further assay addresses T8, SPIC (Homo sapiens, UniProt Q8N5J4 1-248).
T8 sequence: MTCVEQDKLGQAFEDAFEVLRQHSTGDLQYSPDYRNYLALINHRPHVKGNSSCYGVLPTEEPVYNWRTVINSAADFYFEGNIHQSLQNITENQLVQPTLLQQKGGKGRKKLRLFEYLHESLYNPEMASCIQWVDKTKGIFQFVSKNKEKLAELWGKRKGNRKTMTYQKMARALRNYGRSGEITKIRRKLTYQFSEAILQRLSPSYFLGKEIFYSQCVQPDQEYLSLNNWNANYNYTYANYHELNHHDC
The essentials: as §1

The target of another assay is ELF4 (Homo sapiens, UniProt Q99607 1-663). The essentials: as §1
ELF4, sequence (Q99607 whole entry): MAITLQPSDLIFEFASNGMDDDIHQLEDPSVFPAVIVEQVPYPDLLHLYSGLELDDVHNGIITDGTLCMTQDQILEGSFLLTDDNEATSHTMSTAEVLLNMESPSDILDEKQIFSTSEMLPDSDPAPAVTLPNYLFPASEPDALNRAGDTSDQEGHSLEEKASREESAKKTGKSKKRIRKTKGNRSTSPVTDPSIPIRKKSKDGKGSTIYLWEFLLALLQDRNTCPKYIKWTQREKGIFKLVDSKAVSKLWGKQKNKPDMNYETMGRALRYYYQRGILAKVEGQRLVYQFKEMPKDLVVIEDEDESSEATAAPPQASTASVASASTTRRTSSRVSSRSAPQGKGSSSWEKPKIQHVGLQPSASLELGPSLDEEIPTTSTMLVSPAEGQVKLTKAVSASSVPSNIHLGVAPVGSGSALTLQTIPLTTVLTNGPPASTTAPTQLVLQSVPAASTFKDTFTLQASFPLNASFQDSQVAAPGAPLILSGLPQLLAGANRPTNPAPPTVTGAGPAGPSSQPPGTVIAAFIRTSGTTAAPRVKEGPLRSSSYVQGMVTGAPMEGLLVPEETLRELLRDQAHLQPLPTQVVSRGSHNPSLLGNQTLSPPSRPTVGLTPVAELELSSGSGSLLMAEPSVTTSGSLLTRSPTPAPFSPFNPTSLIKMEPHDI
Another assay deals with T9, ELK4 (Homo sapiens, UniProt P28324-2 1-405).
T9 sequence: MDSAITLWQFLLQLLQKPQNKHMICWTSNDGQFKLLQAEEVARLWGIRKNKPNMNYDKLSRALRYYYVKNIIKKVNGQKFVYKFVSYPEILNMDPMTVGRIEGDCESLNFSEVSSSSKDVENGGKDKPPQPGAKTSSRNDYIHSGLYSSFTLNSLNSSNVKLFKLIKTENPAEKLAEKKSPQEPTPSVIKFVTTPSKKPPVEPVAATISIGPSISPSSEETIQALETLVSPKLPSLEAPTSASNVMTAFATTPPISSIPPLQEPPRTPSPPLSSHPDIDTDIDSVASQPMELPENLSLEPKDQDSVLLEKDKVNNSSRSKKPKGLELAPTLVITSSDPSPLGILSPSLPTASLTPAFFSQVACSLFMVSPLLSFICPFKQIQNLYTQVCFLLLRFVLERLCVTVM
The essentials: as §1

The next assay has as its target T10, ETV2 (Homo sapiens, UniProt O00321 1-342).
T10 sequence: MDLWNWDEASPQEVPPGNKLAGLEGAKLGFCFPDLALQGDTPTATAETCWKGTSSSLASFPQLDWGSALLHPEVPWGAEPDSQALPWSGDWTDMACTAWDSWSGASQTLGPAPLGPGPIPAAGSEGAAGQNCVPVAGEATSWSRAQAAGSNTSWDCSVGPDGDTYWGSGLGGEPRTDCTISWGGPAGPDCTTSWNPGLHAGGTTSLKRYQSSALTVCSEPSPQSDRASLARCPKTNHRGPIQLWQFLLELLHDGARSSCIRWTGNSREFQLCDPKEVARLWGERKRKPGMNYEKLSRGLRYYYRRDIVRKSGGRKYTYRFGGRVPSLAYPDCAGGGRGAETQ
Put shortly: as §1

Another assay has as its target T11, ELF3 (Homo sapiens, UniProt P78545 1-371).
T11 sequence: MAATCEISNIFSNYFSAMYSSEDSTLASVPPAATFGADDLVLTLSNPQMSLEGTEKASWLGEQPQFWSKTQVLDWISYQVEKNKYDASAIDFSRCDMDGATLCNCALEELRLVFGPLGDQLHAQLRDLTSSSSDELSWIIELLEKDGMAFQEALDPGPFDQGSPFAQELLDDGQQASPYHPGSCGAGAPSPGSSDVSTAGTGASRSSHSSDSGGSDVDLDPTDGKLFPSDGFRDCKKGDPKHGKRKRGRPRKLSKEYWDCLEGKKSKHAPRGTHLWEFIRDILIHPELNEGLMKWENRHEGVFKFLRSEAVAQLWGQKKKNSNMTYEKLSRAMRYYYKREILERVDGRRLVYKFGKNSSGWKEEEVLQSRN
Put shortly:
as §1

A further assay has as its target CRX (Homo sapiens, UniProt O43186 1-299). The essentials:
as §1

For the next assay, the target named is ETV1 (Homo sapiens, UniProt P50549 1-477). The essentials:
as §1

ETV5, sequence (P41161 whole entry): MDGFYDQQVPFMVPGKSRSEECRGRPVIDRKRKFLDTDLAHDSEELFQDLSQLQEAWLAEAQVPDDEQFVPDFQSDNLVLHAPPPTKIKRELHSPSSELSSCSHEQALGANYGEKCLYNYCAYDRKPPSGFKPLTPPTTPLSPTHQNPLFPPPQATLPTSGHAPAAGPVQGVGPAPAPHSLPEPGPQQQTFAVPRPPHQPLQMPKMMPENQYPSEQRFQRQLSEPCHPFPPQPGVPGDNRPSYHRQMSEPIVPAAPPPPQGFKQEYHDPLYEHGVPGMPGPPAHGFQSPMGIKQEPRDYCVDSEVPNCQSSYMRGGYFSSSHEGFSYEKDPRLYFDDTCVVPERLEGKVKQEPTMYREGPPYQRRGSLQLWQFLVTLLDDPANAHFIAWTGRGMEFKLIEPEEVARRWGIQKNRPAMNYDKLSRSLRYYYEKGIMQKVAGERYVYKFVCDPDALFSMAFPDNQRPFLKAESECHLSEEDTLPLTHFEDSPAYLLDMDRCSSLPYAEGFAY
CRX, sequence (O43186 whole entry): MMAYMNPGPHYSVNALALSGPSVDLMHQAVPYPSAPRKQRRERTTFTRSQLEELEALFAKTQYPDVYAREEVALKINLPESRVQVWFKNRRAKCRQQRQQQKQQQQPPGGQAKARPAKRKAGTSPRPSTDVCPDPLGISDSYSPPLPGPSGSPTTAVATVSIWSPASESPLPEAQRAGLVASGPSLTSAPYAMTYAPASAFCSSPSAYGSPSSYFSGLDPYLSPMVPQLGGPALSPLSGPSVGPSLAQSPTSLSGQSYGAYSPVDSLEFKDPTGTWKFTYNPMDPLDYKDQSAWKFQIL
ETV1, sequence (P50549 whole entry): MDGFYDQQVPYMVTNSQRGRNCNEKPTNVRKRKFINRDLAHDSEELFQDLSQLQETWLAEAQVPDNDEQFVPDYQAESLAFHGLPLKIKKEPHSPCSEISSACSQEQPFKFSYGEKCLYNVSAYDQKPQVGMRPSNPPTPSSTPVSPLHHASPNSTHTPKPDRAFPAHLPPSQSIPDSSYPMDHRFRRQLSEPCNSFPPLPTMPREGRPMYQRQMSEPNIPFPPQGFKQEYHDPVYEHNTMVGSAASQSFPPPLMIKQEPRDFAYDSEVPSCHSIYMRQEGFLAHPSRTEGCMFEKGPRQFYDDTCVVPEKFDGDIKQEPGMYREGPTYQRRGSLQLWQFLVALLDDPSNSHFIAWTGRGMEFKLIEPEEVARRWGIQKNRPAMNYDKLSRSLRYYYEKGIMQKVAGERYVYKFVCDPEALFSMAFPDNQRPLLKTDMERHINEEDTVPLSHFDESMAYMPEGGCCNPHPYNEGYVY
SPIB, sequence (Q01892 whole entry): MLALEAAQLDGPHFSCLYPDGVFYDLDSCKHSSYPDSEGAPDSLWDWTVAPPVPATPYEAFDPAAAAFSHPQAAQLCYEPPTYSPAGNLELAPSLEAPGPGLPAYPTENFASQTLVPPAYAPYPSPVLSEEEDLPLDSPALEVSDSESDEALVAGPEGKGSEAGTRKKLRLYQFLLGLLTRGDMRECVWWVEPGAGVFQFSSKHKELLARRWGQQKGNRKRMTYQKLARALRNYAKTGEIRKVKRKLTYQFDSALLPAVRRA
ELF1, sequence (P32519 whole entry): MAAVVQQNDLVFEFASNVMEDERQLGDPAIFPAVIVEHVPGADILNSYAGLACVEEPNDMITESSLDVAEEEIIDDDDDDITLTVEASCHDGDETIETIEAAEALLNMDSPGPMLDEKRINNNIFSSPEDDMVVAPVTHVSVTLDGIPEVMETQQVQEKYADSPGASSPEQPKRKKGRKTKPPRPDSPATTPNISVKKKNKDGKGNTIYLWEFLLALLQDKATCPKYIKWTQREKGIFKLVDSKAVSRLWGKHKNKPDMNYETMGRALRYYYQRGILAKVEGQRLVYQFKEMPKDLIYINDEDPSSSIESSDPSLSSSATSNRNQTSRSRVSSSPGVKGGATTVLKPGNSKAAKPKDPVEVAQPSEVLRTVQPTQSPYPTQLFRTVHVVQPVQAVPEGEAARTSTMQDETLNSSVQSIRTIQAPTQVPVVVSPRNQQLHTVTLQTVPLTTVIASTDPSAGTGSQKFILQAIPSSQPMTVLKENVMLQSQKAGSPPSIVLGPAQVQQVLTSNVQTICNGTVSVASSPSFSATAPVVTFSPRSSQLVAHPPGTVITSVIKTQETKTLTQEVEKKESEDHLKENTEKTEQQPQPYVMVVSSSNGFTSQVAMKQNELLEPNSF

Take TCAATG: the binding signal with FLI1 is 1.08 fold enrichment (6-mer frequency, TF over GST control); with ELK1, 1.13 fold enrichment (6-mer frequency, TF over GST control); in the assay with GABPA, 1.11 fold enrichment (6-mer frequency, TF over GST control); in the assay with ERG, 1.1 fold enrichment (6-mer frequency, TF over GST control); with ELF1, 1.04 fold enrichment (6-mer frequency, TF over GST control); with EHF it was 1.04 fold enrichment (6-mer frequency, TF over GST control). In addition, the binding signal with SPI1 was 1.07 fold enrichment (6-mer frequency, TF over GST control); in the assay with SPIB, 1.11 fold enrichment (6-mer frequency, TF over GST control); with ELK3, 1.07 fold enrichment (6-mer frequency, TF over GST control); with FEV, 1.03 fold enrichment (6-mer frequency, TF over GST control); in the assay with ETV5, 1.02 fold enrichment (6-mer frequency, TF over GST control); with SPIC, 1.09 fold enrichment (6-mer frequency, TF over GST control). In addition, the binding signal is 1.06 fold enrichment (6-mer frequency, TF over GST control) with ELF4; 1.04 fold enrichment (6-mer frequency, TF over GST control) with ELK4; 1.05 fold enrichment (6-mer frequency, TF over GST control) with ETV2; 1.03 fold enrichment (6-mer frequency, TF over GST control) in the assay with ELF3; 1.02 fold enrichment (6-mer frequency, TF over GST control) with CRX; 1.15 fold enrichment (6-mer frequency, TF over GST control) with ETV1.
